LDHA block: LDHA (human) enzyme inhibition | activity change, % (values are at about 110 or 230 µM) | P00338 | actives 0.15% (n = 480,000) | purified LDHA, NADH/diaphorase-resazurin fluorescence; active compounds read low; in the data active = activity change below about -30%;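 also: plate controls were DMSO wells for no effect and wells without enzyme for full effect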
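Resorufin fluorescence (ex540/em590), read at 0 and 20 min after diaphorase/resazurin addition, reports the NADH left after a 5 min room-temperature reaction of 2 nM human LDH5 with 0.06 mM NADH and 0.2 mM pyruvate.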
D1 antagonist: blocks dopamine activation of the human D1 receptor. actives 3.2% (n = 360,000). P21728. activity change, negative = inhibition, % at 10 µM. HEK293 TREx D1 cells, calcium flux, dopamine EC80; active compounds read low; in the data active = activity change below about -30%; also: % is scaled to controls: 0 for no effect and ±100 for the full control effect
Target sequence (P21728 whole entry, looked up): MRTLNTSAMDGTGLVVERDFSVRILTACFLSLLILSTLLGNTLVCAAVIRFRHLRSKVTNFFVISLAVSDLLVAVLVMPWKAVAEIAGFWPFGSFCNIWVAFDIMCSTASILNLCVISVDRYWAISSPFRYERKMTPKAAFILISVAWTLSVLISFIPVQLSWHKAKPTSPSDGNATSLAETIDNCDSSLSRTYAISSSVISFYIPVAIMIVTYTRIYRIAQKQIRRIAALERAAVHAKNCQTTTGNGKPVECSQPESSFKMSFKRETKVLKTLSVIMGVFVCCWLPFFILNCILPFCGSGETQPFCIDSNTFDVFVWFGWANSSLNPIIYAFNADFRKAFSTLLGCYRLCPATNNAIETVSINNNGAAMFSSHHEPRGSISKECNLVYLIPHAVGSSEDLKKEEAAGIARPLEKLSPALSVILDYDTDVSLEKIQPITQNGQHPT
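Tetracycline-induced HEK293 T-REx cells with force-coupled D1 receptor were loaded with a no-wash calcium dye. Compound was added after a 10 s baseline and read kinetically for 180 s; EC80 dopamine was then added and calcium flux followed another 180 s.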
TRHR agonist: agonists of human TRH receptor. P34981. TRHR cells, calcium flux fluo-8, FDSS agonist mode. activation, % at 2 µM. actives 0.18% (n = 360,000). AID 493084; also: 0% is about no effect
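TRHR-expressing cells, plated overnight in medium with 10% serum, were loaded with fluo-8 calcium dye at room temperature. After a 10 s baseline, library compound was pin-added and calcium release was recorded kinetically (ex 480/em 530) as agonist response.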
TRHR PAM: allosterically enhances the human TRH receptor; TRHR cells, fluo-8 calcium fluorescence, EC20 TRH enhancement; enhancement, % at 2 µM; actives 0.66% (n = 360,000); in the data active = enhancement above about 30%; also: 0% is about no effect
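Enhancer read-out: after compound pinning and an initial kinetic agonist-mode read, an EC20 of TRH (10 nM final) was injected and fluo-8 calcium signal (Ex 480/Em 530) followed at 1 s/cycle for 100 cycles in TRHR-expressing cells.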
D1 PAM: enhances dopamine response at the human D1 receptor | potentiation, % at 10 µM | AID 504651 | actives 0.036% (n = 360,000) | HEK293 TREx D1 cells, calcium flux, dopamine EC20 potentiation | P21728; in the data active = potentiation above about 30%; also: 0% is about no effect
D1 agonist: human D1 receptor agonism; HEK293 T-REx D1 cells, calcium flux, agonist mode; activation, % at 2 µM; actives 1% (n = 360,000); also: 0% is about no effect
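Inducible HEK293 T-REx D1 cells, force-coupled to calcium signalling, were plated at 4000 cells/well with tetracycline and held overnight at 30 C. After no-wash calcium dye loading, compound-evoked calcium rise over 180 s flagged agonists.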
Numbers without * were called inactive; · = not tested or not shown; ! = not confirmed by another sample. Shown are actives, neighbours in structure and some others; about 3.6% of the full set was active somewhere. Rule as the data show it, unless noted: active = activation above about 30%; inactive = the rest.

SMILES	LDHA block	D1 antagonist	TRHR agonist	TRHR PAM	D1 PAM	D1 agonist
O=S(=O)(NCc1ccc(N2CCOCC2)nc1)c1ccc(Cl)cc1C(F)(F)F	6	·	·	·	·	·
Nc1ccc(C(=O)N2CCN(S(=O)(=O)c3ccc(Br)cc3)CC2)cc1[N+](=O)[O-]	0	-49*	0	2	-4	5
COC(=O)c1ccc(C)c(NC(=O)CCSc2ccc(C)cc2)c1	-3	-18	0	34*	-11	3
CCOc1ccccc1N1CCN(Cc2cccc(OC)c2O)CC1	6	-32*	0	-1	-10	-2
O=[N+]([O-])c1ccc(NCc2ccccc2)nc1	2	-35*	-1	-1	-11	4
O=C(NCc1ccc(F)cc1)C1CCCN(S(=O)(=O)c2ccc(Br)s2)C1 (stereo unspecified)	-5	-3	-1	-3	2	-1
CC(NC(=O)c1nn(C)c(=O)c2ccccc12)c1ccc(Cl)cc1Cl (stereo unspecified)	3	·	·	·	·	·
C=CC#CC[N+](CC)(CC)CC#Cc1ccccc1	16	·	·	·	·	·
C=CCN=C1N[C@@H](c2ccccc2)C(C(=O)OC)=C(C)N1CC	-2	-9	0	-2	-1	1
COc1ccc2oc(=O)cc(CN3CCN(c4ccccc4OC)CC3)c2c1	-1	3	-2	-2	2	-1
O=S(=O)(NCC(c1cccnc1)N1CCN(c2ccc(F)cc2)CC1)c1cccs1 (stereo unspecified)	2	-31*	0	0	-3	-2
CCN(CC(=O)Nc1cc(OC)ccc1OC)Cc1nc2ccccc2c(=O)[nH]1	-4	-39*	0	5	-3	1
Cn1c(=O)n(CCOc2ccccc2Cl)c2ccccc21	-2	6	0	-16	2	-1
Cc1ccc(CS(=O)(=O)N2CCC(C(=O)N3CCN(c4cc(Cl)ccc4C)CC3)CC2)cc1	-1	·	·	·	·	·
C[C@@H]1CC2(CCCN2)C[C@H]1C	-8	·	·	·	·	·
CC(C)c1cccc(C2=CC(=O)C[C@H](c3ccc(F)cc3)C2)c1	-1	-39*	1	-6	-14	6
CCc1ccc(C2C(C#N)=C(N)SC(N)=C2C#N)cc1	12	-10	0	1	-3	30*
Cc1ccc(N/C(N)=N/c2nc(CSc3ccc(C)cc3)cc(=O)[nH]2)cc1	-5	0	0	-6	-15	0
COc1ccc2c(c1)CC(C(=O)Nc1cc(Cl)ccc1C)CO2 (stereo unspecified)	-7	-6	-1	6	-3	2
O=C(N/N=C/c1sc(N2CCOCC2)nc1-c1ccccc1)c1ccccc1Cl	-5	7	1	0	2	0
Cc1ccc(C(=O)NC2CC2)cc1NC(=O)c1ccc(C)c(S(=O)(=O)N2CCCCC2)c1	6	·	·	·	·	·
O=C(NCCc1ccc(Cl)cc1)c1ccc2c(c1)OCO2	-10	-29	-1	-4	-8	4
Cc1cc(C)nc(N/N=C/c2ccc([N+](=O)[O-])cc2)n1	-16	·	·	·	·	·
COc1ccc(-c2noc(CN(C(=O)c3cccs3)C(C)C)n2)cc1	2	-4	0	-3	-1	37*
COC(=O)c1sc(S(=O)(=O)N2CCC(C(=O)O)CC2)c(C(=O)OC)c1C	-5	2	1	4	-3	3
SMILES	LDHA block	D1 antagonist	TRHR agonist	TRHR PAM	D1 PAM	D1 agonist
Cc1nc2ccccc2c(N)c1C(=O)/C=C/c1ccccc1	-5	-32*	1	-7	-6	25
CN(CC(=O)C(C#N)c1ccccc1)Cc1ccccc1 (stereo unspecified)	-3	·	·	·	·	·
Cc1ccc(C)c(-c2csc(-c3cc4ccc(O)cc4oc3=O)n2)c1	0	·	·	·	·	·
O=c1[nH]nc(SCc2nc(-c3cccc(C(F)(F)F)c3)no2)n2nc(-c3ccco3)cc12	-11	·	·	·	·	·
CCC(O)(CCN1CCCCC1)c1ccccc1 (stereo unspecified)	-9	16	0	-3	0	1
COc1cccc(OC)c1C(=O)N1CCN(Cc2c[nH]c3ccccc23)CC1	-16	·	·	·	·	·
CC(C)c1ccc(NC(=O)CN2C(=O)C(c3ccccc3)=NC23CCCCC3)cc1	2	·	·	·	·	·
CCN1C(=O)/C(=C/C=C2/SCCN2C)SC1=S	14	23	16	-4	12	41*
CCOC(=O)c1ccccc1NC(=O)COC(=O)CC(C)(C)CC1=NS(=O)(=O)c2ccccc2N1	3	-37*	-1	3	0	14
O=c1cc(C(F)(F)F)[nH]c2c(C(F)(F)F)cccc12	-15	-22	5	-1	-5	32*
CC(C)CNS(=O)(=O)c1ccc(OCC(=O)NCC2CCCO2)c(Cl)c1 (stereo unspecified)	-3	-36*	0	-1	-2	2
Cc1ccccc1-n1c(CSC(=N)N)nc2ccccc2c1=O	-11	-42*	0	5	2	2
COc1ccc(NS(=O)(=O)c2ccc(-c3cnc(C)o3)cc2)c(OC)c1	-3	·	·	·	·	·
C[C@@H](CSc1ccccc1)CN1CC[C@H](NC(=O)OCc2ccccc2)CCC1=O	2	-13	0	-3	-11	5
O=C(NCCc1ccccc1)c1cc2sccc2n1Cc1ccc(F)cc1	-1	-31*	0	-7	-3	8
Cc1noc(C)c1COc1ccc(C(=O)NNC(=O)c2ccccc2)cc1	-5	0	0	5	1	0
Nc1c(C(=O)c2ccc3c(c2)OCO3)sc(Nc2ccccc2F)c1S(=O)(=O)c1ccccc1	-7	4	1	-2	-1	21
O=C(CCn1c(=O)sc2ccccc21)NCc1ccco1	-3	-2	0	-8	-5	79*
O=C(CN1CCN(c2nc(-c3ccccc3)cs2)CC1)Nc1ccc2c(c1)OCO2	-1	-32*	0	-3	-9	2
CCN1C(=S)SC(=O)C1=C1C=C(C)N(CCO)C(C)=C1	7	0	17	-1	-2	34*
O=C(OCC#CCSc1nnc(-c2cccc3ccccc23)o1)c1ccc(Br)cc1	1	3	1	9	-1	13
COc1ccc(Cn2c(=O)c3c(nc(NCCO)n3C)n(C)c2=O)cc1	0	-33*	0	-1	-5	0
CC(=NCc1ccco1)c1c(C)[nH]n(-c2nc3ccccc3s2)c1=O	-3	-66*	0	-18	-7	-1
CC1CCCCN1S(=O)(=O)c1cc2c3c(c1)CC(=O)N3CCC2 (stereo unspecified)	3	·	0	32*	1	-1
COC(=O)c1cc(CNC(=O)c2ccccc2Cl)ccc1OC	-11	-30*	-1	-3	1	3
Brc1ccc(-c2ccc(CNc3ncn[nH]3)o2)cc1	4	·	·	·	·	·
CCCCc1c(C)nc2c(-c3ccc(OC)cc3)c(C)[nH]n2c1=O	1	2	0	0	-3	42*
Cc1c(OCC(=O)Nc2cc(Cl)cc(Cl)c2)c(=O)ccn1C	0	·	·	·	·	·

Bioassay records as filed in PubChem.
